Activity calls are given as the source filed them.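 Rule for the calls: active = mean z-score across replicates of 1.96 or higher in either the MELAS or the Rieske mutant cell line; inactive = the rest.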

The test is described as follows: MELAS cybrid and Rieske KO viability enhancers – cell-based, MELAS cybrids, Rieske KO mouse fibroblasts, CellTiter-Glo, primary screen (AID 1508586).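 Note: test concentration not given here; z relative to plate mean and SD of compound and empty wells.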 Conditions: MELAS cybrid survival, low glucose, CellTiter-Glo 48 h; stronger effect = higher value. On the technique in general: ATP-based viability assays read luminescence as a measure of living cells.
For `COc1ccc2cc(-c3c(-c4ccncc4)nc(-c4ccc(S(C)=O)cc4)n3C)ccc2c1` (centres undefined), the z-score is -0.944 (inactive).
Turning to `COc1ccc2cc(-c3c(-c4ccncc4)nc(-c4ccc(S(C)(=O)=O)cc4C)n3C)ccc2c1`, the z-score is -0.409 (inactive).
On to `CN(C)CCCn1c(-c2nonc2N)nc2cnccc21`, for which the z-score was -0.855 (inactive).
`CN1CCC(n2cnc(-c3ccc(F)cc3)c2-c2ccnc(Nc3ccccc3)n2)CC1`: the z-score was -0.528 (inactive).
For `CCS(=O)(=O)c1ccc(OC)c(Nc2ncc(-c3cccc(-c4ccccc4F)c3)o2)c1`, the z-score was 2.02 (active).
For `COC(=O)Nc1nc2ccc(Oc3ccc(NC(=O)Nc4cccc(C(=O)O)c4)cc3)cc2[nH]1` the value was -0.776 (inactive); for `COC(=O)Nc1nc2ccc(S(=O)(=O)c3ccc(NC(=O)Nc4cc(C(F)(F)F)ccc4F)cc3)cc2[nH]1`, 0.00101 (inactive).
For `COc1c(C(N)=O)cc(-c2ccc(Cl)cc2)cc1-c1ccc(S(N)(=O)=O)cc1`, the z-score is 0.239 (inactive).
The same measure for `CN(C)CCNC(=O)Nc1ccc(N(C)c2ccnc(Nc3ccc(CS(C)(=O)=O)cc3)n2)cc1`: -0.741 (inactive).
For `FC(F)(F)c1cccc(-c2nn3ncccc3c2-c2ccnc(Nc3ccc4c(c3)OCCO4)n2)c1` the value was -0.0141 (inactive).
Turning to `COc1cc(N2CCN(C(C)C)CC2)ccc1Nc1nc(Nc2cccc3ncccc23)c2cc[nH]c2n1`, the z-score is -1.02 (inactive).
With `NS(=O)(=O)c1ccc(NC2CC(c3cccc(O)c3)NN2)cc1` (centres undefined), the z-score was 1.31 (inactive).
The same measure for `COc1ccccc1-c1cc(/C=C2\C(=O)Nc3ncc(Br)cc32)cc(Br)c1O`: -0.581 (inactive).
With `CS(=O)(=O)CCNCc1cc(-c2cc3c(Nc4ccc(OCc5cccc(F)c5)c(Cl)c4)ncnc3s2)cs1`, the z-score was -0.394 (inactive).
For `CCCN1CCCC(c2ccc(Nc3nc(Nc4cc(F)ccc4C(N)=O)c4cc[nH]c4n3)c(OC)c2)C1` (centres undefined), the z-score was -0.991.
Regarding `COc1ccc2ncn(-c3cc(O[C@H](C)c4ccccc4C(F)(F)F)c(C(N)=O)s3)c2c1`, the z-score was -0.00963 (inactive).
For `Nc1nc(-c2ccc(F)cc2)c(-c2ccc3ncccc3n2)s1`, the z-score was 0.38 (inactive).
On to `Cc1ccc2[nH]c(O)c(N=Nc3ccc(S(N)(=O)=O)cc3)c2c1`, for which the z-score was -0.101 (inactive).
For the molecule `O=S1CCN(Cc2ccc(-c3ccc4ncnc(Nc5ccc(OCc6ccccc6)c(Cl)c5)c4c3)o2)CC1`, the z-score is 1.05 (inactive).
As to `CCn1c(-c2nonc2N)nc2c(C#CC(C)(C)O)ncc(OCC3CCNCC3)c21`, the z-score is 0.123 (inactive).
Take `COc1ccc2ncnc(Nc3ccc(OCc4ccccc4)cc3)c2c1`: the z-score was -0.876 (inactive).
With `COc1cc(/C=N/Nc2ncnc3c2cnn3C(C)C)ccc1O`, the z-score is -1.18 (inactive).
Regarding `COc1ccc(-c2ccncc2)cc1C(N)=O`, the z-score was -0.169 (inactive).
As for `COc1ccc(-c2coc3ncnc(N)c23)cc1`, the z-score is -0.507 (inactive).
Turning to `CCNC(=O)O[C@H]1CN[C@H](C#Cc2cc3ncnc(Nc4ccc(OCc5cccc(F)c5)c(Cl)c4)c3s2)C1`, the z-score is 0.000408 (inactive).
Turning to `Fc1ccc(Nc2nccc(-c3c(-c4ccc(C(F)(F)F)cc4)nn4ncccc34)n2)cc1F`, the z-score is -0.717 (inactive).
Regarding `CCn1c(-c2nonc2N)nc2c(C#CC(C)(C)O)nc(OC[C@H](N)c3ccccc3)cc21`, the z-score is -0.101 (inactive).
Take `Cc1nnc(-c2ccc(C)c(-c3ccc(C(=O)Nc4cccc(C#N)c4)cc3)c2)o1`: the z-score was -0.755 (inactive).
As for `Oc1cccc(-c2nc(-c3ccccc3)[nH]c2-c2ccncc2)c1`, the z-score was -0.947 (inactive).
In the case of `COc1ccc(-c2cc3c(N)ncnc3o2)cc1`, the z-score is 1.14 (inactive).
For `NS(=O)(=O)c1ccc(N=Nc2c(O)[nH]c3ccc(-c4cnco4)cc23)cc1`, the z-score is 0.293 (inactive).
For the molecule `NS(=O)(=O)c1cccc(-c2ccc3c(NC(=O)C4CC4)n[nH]c3c2)c1`, the z-score is -0.0262 (inactive).
As to `COc1cc(N2CCN(C(C)C)CC2)ccc1Nc1nc(Nc2ccc(F)cc2C(N)=O)c2cc[nH]c2n1`, the z-score is 2.96 (active).
For the molecule `CC(C)=Cc1cccc2[nH]c(O)c(N=Nc3ccc(S(N)(=O)=O)cc3)c12`, the z-score was 0.633 (inactive).
Regarding `Cc1ccc2c(-c3ccnc(Nc4ccccc4)n3)c(-c3ccc(F)cc3)nn2n1`, the z-score was 0.41 (inactive).
For `Cc1c2ccc(N(C)c3ccnc(Nc4cccc(S(N)(=O)=O)c4)n3)cc2nn1C`, the z-score is -1.32 (inactive).
On to `CNC(=O)c1cncc(/C=C/c2ccccc2Cl)c1`, for which the z-score is 1.56 (inactive).
The same measure for `COc1cc2ncnc(Nc3ccc(C)c(O)c3)c2cc1OC`: 1.32 (inactive); for `CC(C)c1ccc2c(N=Nc3ccc(S(N)(=O)=O)cc3)c(O)[nH]c2c1`: -0.58 (inactive).
